High-throughput results deposited in PubChem BioAssay by National Center for Advancing Translational Sciences (NCATS).
The list is not random: actives were taken first. Their share in the collection is about 3.6%.
D1 antag – blocks dopamine activation of the human D1 receptor; P21728; HEK293 TREx D1 cells, calcium flux, dopamine EC80; active compounds read low; activity change, negative = inhibition, % at 10 µM; actives 3.2% (n = 360,000); in the data active means activity change below about -30%; further: on the % scale 0 is the no-effect control and ±100 the full control effect
Target sequence (P21728 whole entry, looked up): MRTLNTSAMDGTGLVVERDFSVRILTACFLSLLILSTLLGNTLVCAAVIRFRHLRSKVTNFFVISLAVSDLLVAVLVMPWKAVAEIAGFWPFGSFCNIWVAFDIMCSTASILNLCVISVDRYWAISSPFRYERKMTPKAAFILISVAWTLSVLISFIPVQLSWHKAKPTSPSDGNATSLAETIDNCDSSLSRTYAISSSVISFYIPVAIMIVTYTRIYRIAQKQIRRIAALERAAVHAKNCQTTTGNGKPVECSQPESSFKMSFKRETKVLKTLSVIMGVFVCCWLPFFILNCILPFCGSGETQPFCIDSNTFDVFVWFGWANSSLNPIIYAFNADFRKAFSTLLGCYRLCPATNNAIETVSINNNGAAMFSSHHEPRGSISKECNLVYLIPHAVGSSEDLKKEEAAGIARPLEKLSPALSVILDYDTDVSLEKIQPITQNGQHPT
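Tetracycline-induced HEK293 T-REx cells with force-coupled D1 receptor were loaded with a no-wash calcium dye. Compound was added after a 10 s baseline and read kinetically for 180 s; EC80 dopamine was then added and calcium flux followed another 180 s.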
D1 agonist – agonists of human D1 dopamine receptor | actives 1% (n = 360,000) | P21728 | HEK293 T-REx D1 cells, calcium flux, agonist mode | AID 504660 | activation, % at 2 µM; further: 0% is about no effect
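Inducible HEK293 T-REx D1 cells, force-coupled to calcium signalling, were plated at 4000 cells/well with tetracycline and held overnight at 30 C. After no-wash calcium dye loading, compound-evoked calcium rise over 180 s flagged agonists.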
D1 potentiator – potentiators of human D1 dopamine receptor | P21728 | actives 0.036% (n = 360,000) | potentiation, % at 10 µM | AID 504651 | HEK293 TREx D1 cells, calcium flux, dopamine EC20 potentiation; in the data active means potentiation above about 30%; further: 0% is about no effect
TRHR ag – activates the human TRH receptor | TRHR cells, calcium flux fluo-8, FDSS agonist mode | actives 0.18% (n = 360,000) | activation, % at 2 µM; further: 0% is about no effect
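Fluo-8-loaded TRHR cells; 10 s baseline, compound added, kinetic Ca2+ fluorescence read 1/s, agonist mode.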
TRHR enhancer – TRH receptor (human) allosteric enhancement | actives 0.66% (n = 360,000) | TRHR cells, fluo-8 calcium fluorescence, EC20 TRH enhancement | AID 493056 | P34981 | enhancement, % at 2 µM; in the data active means enhancement above about 30%; further: 0% is about no effect
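Enhancer read-out: after compound pinning and an initial kinetic agonist-mode read, an EC20 of TRH (10 nM final) was injected and fluo-8 calcium signal (Ex 480/Em 530) followed at 1 s/cycle for 100 cycles in TRHR-expressing cells.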
LDHA inh – inhibitors of human lactate dehydrogenase A; purified LDHA, NADH/diaphorase-resazurin fluorescence; active compounds read low; activity change, % (values are at about 110 or 230 µM); actives 0.15% (n = 480,000); in the data active means activity change below about -30%;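 further: plate controls were DMSO wells for no effect and wells without enzyme for full effect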
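Resorufin fluorescence (ex540/em590), read at 0 and 20 min after diaphorase/resazurin addition, reports the NADH left after a 5 min room-temperature reaction of 2 nM human LDH5 with 0.06 mM NADH and 0.2 mM pyruvate.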
* = called active by the depositor; . = no result shown; ! = not confirmed by another sample. Unless noted, no stated cut-off is given here; in the data, active means activation above about 30%; inactive means the rest.

SMILES | D1 antag | D1 agonist | D1 potentiator | TRHR ag | TRHR enhancer | LDHA inh
Cc1cc(/C=C2\SC(=S)NC2=O)c(C)[nH]1 | 8 | 33* | 6 | 11 | -1 | -11
N#Cc1ccc(NCCNc2cnccn2)nc1 | . | . | . | . | . | 5
O=C1c2ccccc2-c2onc3c(Br)cc(NC4CCCCC4)c1c23 | -2 | 39* | -3 | 6 | 0 | 3
COc1cccc(C(=O)N2CCN(Cc3ccccc3C(F)(F)F)CC2)c1 | -10 | 9 | -2 | 0 | 2 | -15
Cn1cc(C(=O)NCCNC(=O)c2ccccc2)c2ccccc21 | . | . | . | . | . | 1
COc1ccc2[nH]c(=O)c(-c3noc(-c4cccs4)n3)cc2c1 | . | . | . | . | . | -38*
CC(C)(C)SCCNC(=O)/C=C/c1ccc([N+](=O)[O-])cc1 | -36* | 13 | -5 | 2 | 24 | -6
COc1ccc(Cl)cc1NC(=S)N1CCCCCC1 | -2 | 1 | 0 | 0 | 40* | -2
CC(=O)c1ccc2c(c1)OCCOCCOCCOCCOCCO2 | -17 | 3 | -8 | 0 | 5 | -8
COc1ccc(NC(=O)CN(C)C(=O)c2ccccc2OCC(=O)Nc2cccc(C(F)(F)F)c2)cc1 | -33* | 13 | -5 | -1 | 18 | -4
CCC(C(=O)OCC(=O)NC(=O)c1ccccc1OC)c1ccccc1 (stereo not drawn) | -2 | 8 | -1 | 0 | 6 | -8
CN(C)CCNc1cnn(-c2ccccc2)c(=O)c1Cl | -1 | 4 | 8 | 2 | 0 | -1
Cc1cc(C)cc(NC(=O)COC(=O)COc2ccc(N(C)S(=O)(=O)c3cccs3)cc2)c1 | . | . | . | . | . | 0
COc1ccccc1/C=C\C(=O)NCC(=O)N/N=C(/C)c1cccc([N+](=O)[O-])c1 | -65* | -1 | -2 | 0 | -1 | -3
O=C(CCSc1ccccc1Cl)Nc1cccc([N+](=O)[O-])c1 | -35* | 9 | -12 | -1 | 0 | -7
Cn1cc(SCC(=O)Nc2ccc3c(c2)OCCO3)c2ccccc21 | -39* | -1 | -2 | -1 | -2 | 3
COc1nc(-c2ccc(Cl)cc2)ccc1-c1noc(-c2ccco2)n1 | . | 2 | -4 | 4 | -9 | -37*
CCn1c(=O)n(CC2CCC(C(=O)NC(C)C)CC2)c(=O)c2sccc21 (stereo not drawn) | 2 | 1 | 0 | 0 | -7 | -1
CC(C)CN1C(=O)c2ccccc2C1(O)Cc1ccccc1 (stereo not drawn) | -37* | 5 | -1 | -1 | 1 | -5
COc1ccc(C(=O)NC2CC2)cc1OC1CCN(Cc2ccc(F)cc2Cl)CC1 | . | . | . | . | . | 4
CCc1ccc(-n2c(=O)c3cccnc3n2CC(=O)Nc2ccccc2C(F)(F)F)cc1 | -44* | 11 | -6 | 1 | -1 | -16
CC(C)=CC(=O)N(Cc1ccco1)C1CC1 | . | . | . | . | . | 0
O=C(O)CNC(=O)CCCn1nnc2ccccc2c1=O | 0 | 3 | -1 | 0 | 5 | -6
Fc1ccc(CNc2ncnc3onc(-c4ccc(F)cc4)c23)cc1 | -5 | 2 | 0 | -1 | 4 | 0
CN(C)S(=O)(=O)c1ccc(S(=O)(=O)NCc2cccs2)cc1 | 17 | 3 | -7 | 1 | -1 | -3
SMILES | D1 antag | D1 agonist | D1 potentiator | TRHR ag | TRHR enhancer | LDHA inh
CCOc1ccc(Oc2ccc(NC(=O)c3ccc[n+]([O-])c3)cc2)cc1 | . | . | . | . | . | -4
Cc1cc(C)cc(NC(=O)C(NCCN2CCOCC2)c2ccccc2)c1 (stereo not drawn) | -54* | 6 | -7 | 0 | 0 | -24
Cc1ccc2c(c1)nnn2C1CCN(CC(=O)Nc2ccccc2N2CCOCC2)CC1 | -30* | 3 | -13 | -1 | 1 | -16
CCCNC(=O)C(=O)NCCC1=CCCCC1 | 0 | 2 | 9 | 0 | 1 | -9
CCC(Sc1nc2ccncc2[nH]1)C(=O)Nc1cc(Cl)ccc1C (stereo not drawn) | -44*! | 6 | -5 | 0 | 4 | -2
CCCCCc1ccc(OCCCC[n+]2cccc(C)c2)c(CCCCC)c1 | 15 | 4 | -4 | 0 | -1 | 1
Clc1ccc2[nH]c3c(NCCCN4CCOCC4)ncnc3c2c1 | -14 | 1 | -6 | 0 | 1 | -11
CCCCCc1ccc(OC(=O)c2ccc(-c3ccc(CC)cn3)cc2)cc1 | . | . | . | . | . | 8
Cc1nc(-n2nc(C)c(Cl)c2C)sc1C(=O)N1CCCCCC1 | . | . | . | . | . | 0
CCNC(=O)COc1ccc(Br)cc1Cl | -13 | 0 | -3 | 0 | -3 | -10
Cc1ccc(C)c(S(=O)(=O)NCc2ccncc2)c1 | -43* | 11 | -11 | -3 | 15 | 2
Cc1cc(C(=O)NCc2cc(C)n(C)n2)sc1-c1ccccc1 | -34* | 6 | -8 | -1 | -1 | 2
N#Cc1ccccc1S(=O)(=O)N1CCN(C(=O)CCc2ncc(-c3c(F)cccc3F)o2)CC1 | . | . | . | . | . | -14
O=C(O)CCNS(=O)(=O)/C=C/c1ccccc1 | . | . | . | . | . | -8
CC(OC(=O)c1ncc(Cl)c(Cl)c1Cl)C(=O)NC1CCCCC1C (stereo not drawn) | -32* | 2 | 0 | 0 | -1 | -8
O=C(CSc1nnc(-c2ccc3c(c2)OCO3)o1)NC1CCCC1 | . | . | . | . | . | 2
C=CCCCCCCCCC(=O)NCc1ccco1 | . | . | . | . | . | 2
COc1ccc(-c2[nH]ncc2CN2CCCC(C(=O)c3cccc(OC)c3)C2)cc1 (stereo not drawn) | 7 | 8 | -5 | 0 | -1 | -6
CCNC(=O)NC(=O)C(C)N(C)CC(=O)Nc1cccc2ccccc12 (stereo not drawn) | . | . | . | . | . | -33*
CC(=O)NCC(=O)OCC(=O)Nc1ccc(C(C)=O)cc1 | -31* | 5 | 4 | -1 | 13 | 2
Cc1ccc(CNc2c(C)c(C)nc3nncn23)cc1 | -45* | 6 | 2 | 1 | 7 | -3
C/C(=N\OC(=O)c1ccc(Cl)cc1)c1nccs1 | -32* | 1 | -13 | 0 | 4 | 0
Cc1ccc(OCCn2c(C)nc3ccccc32)cc1 | -45* | 14 | -12 | -1 | -12 | 1
Cc1ccc(C(=O)C[n+]2cccc(C(N)=O)c2)cc1 | 13 | 2 | -11 | 0 | -2 | -2
O=C1c2ccccc2C(=O)N1c1ccc(Cl)cc1 | -29 | 1 | -4 | 0 | 9 | -8
O=C(N/N=C/c1ccc(F)cc1)c1ccccc1 | -5 | 0 | -4 | 0 | 3 | -4
CSc1nc2c(c(=O)[nH]c(=O)n2C)n1Cc1cccc(C)c1 | . | . | . | . | . | 3
